NS1 function inh: influenza NS1 inhibition | AID 2326 | actives 0.4% (n = 270,000) | Potency, µM (highest dose often 46.1 µM), for inactives: at the highest dose activity, positive = more growth; calls by dose curve; also: actives are rising curves; nearly all actives have a fitted effect of over 50% in size
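Read-out: OD600 growth recovery of NS1-expressing budding yeast. Cells grown overnight at 30C in -URA glucose medium, washed, resuspended and diluted 1:100 in 2% galactose assay medium, pH 6.0. Same strain lacking NS1 served as positive control.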
HCV inhibitor: inhibitors of hepatitis C virus infection | actives 3.4% (n = 340,000) | Potency, µM (highest dose often 41.8 µM), for inactives: at the highest dose activity change, negative = inhibition, hits mostly inhibitors | Huh7.5.1 HCVcc-Cre infection, luciferase reporter, 44 h; also: % is scaled to controls: 0 for no effect and ±100 for the full control effect
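Luciferase read-out (15 sec integration) after a 15 min room-temperature substrate step quantifies HCVcc-Cre infection. Cells, 1,000 per well, had compound added 4 h post-plating, then virus at ~0.5 moi, and were cultured 44 h.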
Vaccinia Venus: inhibitors of vaccinia virus (Venus reporter); AID 720580; actives 0.46% (n = 330,000); Potency, µM (highest dose often 36.5 µM), inactives show top-dose activity change, negative = inhibition, most hits filed as inhibitors; Vaccinia virus Venus reporter expression, fluorescence; calls by dose curve; tested in A549 cells; also: % is scaled to controls: 0 for no effect and ±100 for the full control effect; nearly all actives have a fitted effect of over 30% in size
Pf growth 48h: inhibits P. falciparum growth in the first generation, 48 h; actives 5.9% (n = 310,000); Potency, µM (highest dose often 28.7 µM), without a hit: top-dose activity change, negative = inhibition, most hits filed as inhibitors; P. falciparum luciferase growth in erythrocytes, 48 h; also: % is scaled to controls: 0 for no effect and ±100 for the full control effect
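Firefly luciferase activity from engineered P. falciparum reports growth; inhibitors lower the luminescent signal. Cultures contained 2% hematocrit erythrocytes at 0.1% final parasitemia.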
Pf growth 96h: P. falciparum growth inhibition at 96 hours; Potency, µM (top dose mostly 28.7 µM), without a hit: at the top dose activity change, negative = inhibition, hits mostly inhibitors; actives 6.9% (n = 320,000); P. falciparum luciferase reporter growth, 96 h; also: % is scaled to controls: 0 for no effect and ±100 for the full control effect
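Delayed-death screen, second-generation endpoint: infected erythrocytes, 2% hematocrit, 0.05% parasitemia final; 96 hours at 37 C, 5% CO2; luciferase detection reagent; luminescence decrease equals reduced growth.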
VACV mCherry inh: inhibitors of vaccinia virus infection (mCherry reporter signal); Vaccinia virus mCherry reporter infection, fluorescence; Potency, µM (doses to about 36.5 µM), without a hit: at the top dose activity change, negative = inhibition, hits mostly inhibitors; actives 0.63% (n = 310,000); AID 720579; calls by dose curve; tested in A549 cells; also: % is scaled to controls: 0 for no effect and ±100 for the full control effect; nearly all actives have a fitted effect of over 35% in size
Active calls of the source: *; i = inactive; u = inconclusive; x = no result shown; [ ] = remark or other dose. Rows were chosen to be rich in hits. Some 11% of all compounds tested hit in one or more screens of this group. Unless noted, calls follow the shape of the dose curve; as a rule, active = well fitted inhibition curve with a large enough effect; inconclusive = small, poorly fitted or top-dose-only effect, or another doubt; inactive = no such curve, though single readings can be large or run the other way. Potency is read from the fitted curve at half-maximal effect.

SMILES	NS1 function inh	HCV inhibitor	Vaccinia Venus	Pf growth 48h	Pf growth 96h	VACV mCherry inh
O=C(Nc1ccc([N+](=O)[O-])cc1Cl)c1cc(Cl)cc(Cl)c1O	x	x	u	x	x	8.91µM*
COc1cc2c(cc1OC)CN(C(=O)c1cccc(S(=O)(=O)N3CCc4ccccc43)c1)CC2	x	u	-1.9%	10.4µM*	11.7µM*	-28.7%
CCOC(=O)c1[nH]c2ccc(F)cc2c1NC(=O)CN1CCc2cc(OC)c(OC)cc2C1	-16.1%	x	x	11.7µM*	u	x
Cc1c(NC(=O)C2(C)CCCCC2)c(=O)n(-c2ccccc2)n1C	5.6%	2.9%	-10.2%	x	-6.7%	i
COc1ccc(C2NC(c3ccc(OC)cc3)C(c3ccccc3)C(=O)C2c2ccccc2)cc1 (configuration not stated)	-4.3%	-12.4%	-29.6%	11.7µM*	10.4µM*	u
Cc1c(-c2ccc(O)cc2)nc2nc(-c3ccccc3)c(-c3ccccc3)nn12	-9.1%	x	x	0.415µM*	2.08µM*	x
COc1ccccc1OCc1nnc(SCC(=O)NCc2ccco2)n1Cc1ccco1	8.3%	-4.6%	-3.1%	-17.8%	43.0%	i
CC(C(O)c1ccc(O)cc1)N1CCC(Cc2ccccc2)CC1 (configuration not stated)	-17.7%	u	-22.0%	2.13µM*	u	u
Cc1cccc(N2CCN(C(=O)CCCSc3nc4ccccc4[nH]3)CC2)c1C	-13.4%	x	-21.8%	u	9.28µM*	-16.7%
CC(=O)Nc1ccc(SC[C@H](c2ccccc2)N2CCN(CCc3ccccc3)CCC2=O)cc1	-1.6%	x	x	13.1µM*	7.38µM*	x
Cc1cc[n+](CC(=O)c2cccs2)cc1	7.2%	8.0%	-12.8%	5.5%	x	-11.2%
COc1cccc(OCc2cc(C(=O)NCc3ccccn3)no2)c1	1.6%	1.6%	-18.7%	18.3%	61.2%	-3.2%
Cc1c(C(=O)N2CCN(c3ccc(F)cc3)CC2)sc2ncnc(N3CCN(c4ccccn4)CC3)c12	-50.2%	u	u	10.4µM*	11.8%	-13.7%
CC1=C(/C=C/C(C)=C/C=C/C(C)=C\CO)C(C)(C)CCC1	x	x	-12.9%	x	x	-18.8%
Cn1nc(CC(=O)Nc2ccc3c(c2)OCCO3)c2ccccc2c1=O	-6.7%	6.31µM*	-29.6%	-10.4%	u	x
CC(C)(C)C(=O)NC(=S)NNC(=O)C(c1ccccc1)c1ccccc1	-37.4%	u	-18.8%	13.1µM*	u	u
CC1OC(OC2C(O)CC(OC3C(O)CC(OC4CCC5(C)C(CCC6C5CCC5(C)C(C7=CC(=O)OC7)C(O)CC65O)C4)OC3C)OC2C)CC(O)C1O (configuration not stated)	x	u	0.316µM*	x	x	x
O=C(C[n+]1ccnc2ccccc21)c1ccc(Br)cc1	x	x	-2.1%	x	x	-9.3%
N=C1S/C(=C\c2cn[nH]c2-c2ccc(F)cc2)C(=O)N1c1ccccc1F	u	u	-6.6%	41.2%	u	-2.9%
Cc1ccc(/C(O)=C2/C(=O)C(=O)N(CCCn3ccnc3)C2c2ccccn2)cc1 (configuration not stated)	-6.0%	x	x	3.8%	u	x
O=C(CCN1C(=O)/C(=C/c2ccc(F)cc2)SC1=S)Nc1cc([N+](=O)[O-])ccc1O	3.8%	-8.4%	x	13.5%	u	x
COc1ccccc1CN1CCC(CNC(=O)c2cnn(-c3ccc(Cl)cc3)c2C2CCN(C(=O)OC(C)(C)C)CC2)CC1	x	x	-22.6%	x	x	u
O=c1c2ccccc2[nH]c(=S)n1CCCN1CCN(C2CCCCC2)CC1	2.3%	-12.2%	-5.9%	13.1µM*	x	x
COc1ccc(/C(C)=N\Nc2nc(-c3ccc(Cl)cc3)cc(C(F)(F)F)n2)cc1OC	13.8%	u	-10.5%	10.4µM*	u	i
CCOC(=O)c1c(N)n(CCOC(=O)c2cccs2)c2nc3ccccc3nc12	-68.8%	-6.0%	-7.1%	u	u	-13.3%

Bioassay records: PubChem BioAssay, National Center for Advancing Translational Sciences (NCATS)
